Publication PMC5540273 (PLoS ONE, 2017)

Legend:
Conditions in all cases: concentration: 1 μM, replicates: in singlicate; n = 1
PAK6 = tested on: PAK6
PAK7 = tested on: PAK7
PCTK1 = tested on: T1, PCTK1
T1 construct: gene CDK16

PCTK2 = tested on: T2, PCTK2
T2 construct: gene CDK17

PCTK3 = tested on: T3, PCTK3
T3 construct: gene CDK18

PDGFRA = tested on: PDGFRA
PDGFRB = tested on: PDGFRB
PDPK1 = tested on: PDPK1
PFTAIRE2 = tested on: PFTAIRE2
PFTK1 = tested on: T4, PFTK1
T4 construct: gene CDK14

PHKG1 = tested on: PHKG1
PHKG2 = tested on: PHKG2
PIK3C2B = tested on: PIK3C2B
PIK3C2G = tested on: PIK3C2G
PIK3CA = tested on: PIK3CA
PIK3CB = tested on: PIK3CB
PIK3CD = tested on: PIK3CD
PIK3CG = tested on: PIK3CG
PIK4CB = tested on: T5, PIK4CB
T5 construct: gene PI4KB

PIKFYVE = tested on: PIKFYVE
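Further: KINOMEscan kinase panel screen.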

SMILES	%Inh (PAK6) [%]	%Inh (PAK7) [%]	%Inh (PCTK1) [%]	%Inh (PCTK2) [%]	%Inh (PCTK3) [%]	%Inh (PDGFRA) [%]	%Inh (PDGFRB) [%]	%Inh (PDPK1) [%]	%Inh (PFTAIRE2) [%]	%Inh (PFTK1) [%]	%Inh (PHKG1) [%]	%Inh (PHKG2) [%]	%Inh (PIK3C2B) [%]	%Inh (PIK3C2G) [%]	%Inh (PIK3CA) [%]	%Inh (PIK3CB) [%]	%Inh (PIK3CD) [%]	%Inh (PIK3CG) [%]	%Inh (PIK4CB) [%]	%Inh (PIKFYVE) [%]
Cc1cccc(-c2nc(Nc3cccc(C(N)=O)c3)c3ccccc3n2)n1 [GW876019]	0	0	0	0	0	0	5	0	20	0	0	8	0	44	0	0	48	0	0	16
Nc1nc(-c2nccs2)c(-c2ccnc3ccccc23)s1 [GW693542]	9	0	8	0	5	0	1	0	13	17	2	0	0	0	0	0	0	0	0	0
O=C(Nc1ccc2c(c1)OCO2)NC1CCN(c2ccnc(Nc3ccc(F)cc3)n2)C1 (stereo not drawn) [GSK1379724]	22	0	3	0	3	0	31	0	8	8	0	0	0	0	0	0	10	0	39	0
